Measurements taken from the supplement of paper PMC10849652.
About 7,900 targets were measured; listed, in parts, are those with a hit and a random draw of the rest. About 0.6% of all pairs of compound and target were hits.

How the values were obtained:
Assay in all cases: log2 fold change, soluble protein after heating vs DMSO (PISA); higher = thermal stabilisation; K562 cells, 10 uM, 30 min; active = over 0.2 and 3.5 SD of the protein, either way, in both replicates (recomputed)
erlotinib = compound: C#Cc1cccc(Nc2ncnc3cc(OCCOC)c(OCCOC)cc23)c1 [erlotinib]
Summary of the method: (§1)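 Soluble protein was quantified by TMTpro 16plex LC-MS/MS after channel sums were equalised. It was obtained as the supernatant after 21,000xg for 90 min from pooled aliquots of K562 cells (2×10^6 cells/mL, 10 μM compound, 30 min) heated for 3 min across 48°C-58°C and extracted in PBS with 0.5% NP-40 at 4°C. Thermal stability values are relative to control samples and come from duplicates. They are given as log2 fold changes.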

[1] = compound: C/C(=N\NC(=O)C1=CC(=CC=C1)S(=O)(=O)N2CCOCC2)/C3=C(C=CC(=C3)Cl)O
Summary of the method: as §1

[2] = compound: C1=CC(=C(C=C1Cl)C2=NC3=NC=CN=C3C(=N2)NC4=CC=NC=C4)F
Summary of the method: as §1

[3] = compound: C1=CC(=CC=C1C2=NC3=C(N2)C=C(C=C3)C(=O)N)OC4=CC=C(C=C4)Cl
Summary of the method: as §1

[4] = compound: C1=CC2=C(C=CC(=C2)/C=C\3/C(=O)NC(=NCC4=CC=CS4)S3)N=C1
Summary of the method: as §1

[5] = compound: C1=CC2=NC=CN=C2C=C1/C=C/3\C(=O)NC(=O)S3
Summary of the method: as §1

[6] = compound: C1=CC=C(C=C1)C2=NC(=C(N2)C3=CC=NC=C3)C4=CC(=C(C=C4)Cl)O
Summary of the method: as §1

[7] = compound: C1=CC=C2C(=C1)C3=NNC4=CC=CC(=C43)C2=O
Summary of the method: as §1

[8] = compound: C1CCN(C1)C(=O)NC2=CC=CC(=C2)NC3=NC=C(C(=N3)NCCC4=CN=CN4)Br
Summary of the method: as §1

[9] = compound: C1CN(CCC1(CC2=CC=C(C=C2)Cl)N)C3=NC=NC4=C3C=CN4
Summary of the method: as §1

Measured: log2 fold change

TMEM161A (UniProt Q9NX61)
Sequence of UniProt Q9NX61 (Q9NX61 whole entry, looked up): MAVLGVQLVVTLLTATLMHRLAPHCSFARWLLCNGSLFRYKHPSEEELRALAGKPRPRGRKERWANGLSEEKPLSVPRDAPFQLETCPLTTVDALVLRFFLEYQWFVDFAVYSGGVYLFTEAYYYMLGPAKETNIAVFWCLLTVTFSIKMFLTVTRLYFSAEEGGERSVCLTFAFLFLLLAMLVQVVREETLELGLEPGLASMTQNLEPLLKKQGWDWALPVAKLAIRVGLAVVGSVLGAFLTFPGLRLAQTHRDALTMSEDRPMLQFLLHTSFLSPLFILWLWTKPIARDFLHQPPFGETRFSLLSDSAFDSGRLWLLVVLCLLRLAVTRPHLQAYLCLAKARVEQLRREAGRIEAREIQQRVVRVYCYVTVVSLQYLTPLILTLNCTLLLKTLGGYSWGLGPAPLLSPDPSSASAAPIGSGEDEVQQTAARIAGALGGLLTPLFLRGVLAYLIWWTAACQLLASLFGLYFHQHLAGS
inactive: erlotinib 0.017 | [1] 0.088 | [2] -0.019 | [3] -0.018 | [4] 0.021 | [5] 0.001 | [6] 0.029 | [7] -0.006 | [8] -0.067 | [9] 0.054

UBA6
inactive: erlotinib 0.011 | [1] 0.099 | [2] 0.06 | [3] 0.038 | [4] 0.014 | [5] -0.037 | [6] 0.014 | [7] 0.015 | [8] -0.024 | [9] -0.015

WASHC2A (UniProt Q641Q2)
inactive: erlotinib 0.008 | [1] -0.026 | [2] -0.025 | [3] 0.002 | [4] 0.004 | [5] 0.058 | [6] -0.072 | [7] -0.037 | [8] 0.029 | [9] -0.017

UCHL5 (UniProt Q9Y5K5)
inactive: erlotinib -0.018 | [1] 0.094 | [2] 0.005 | [3] -0.024 | [4] 0.036 | [5] 0.008 | [6] 0.02 | [7] 0.03 | [8] -0.001 | [9] -0.01

WASHC3 (UniProt Q9Y3C0)
Sequence of UniProt Q9Y3C0 (Q9Y3C0 whole entry, looked up): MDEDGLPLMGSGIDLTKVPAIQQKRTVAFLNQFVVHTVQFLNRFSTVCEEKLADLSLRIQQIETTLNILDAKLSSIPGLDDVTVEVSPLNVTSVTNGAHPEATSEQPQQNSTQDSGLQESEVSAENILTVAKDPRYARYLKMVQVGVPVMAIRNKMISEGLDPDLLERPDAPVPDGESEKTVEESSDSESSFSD
inactive: erlotinib 0.029 | [1] -0.015 | [2] 0.053 | [3] 0.007 | [4] 0.12 | [5] 0.036 | [6] 0.017 | [7] -0.114 | [8] -0.041 | [9] 0.059

TSPAN13 (UniProt O95857)
inactive: erlotinib 0.017 | [2] -0.058 | [3] 0.061 | [5] 0.075 | [6] -0.02 | [8] 0.065 | [9] 0.143

TTC26
inactive: [5] 0.001 | [6] -0.005 | [8] 0.09 | [9] -0.062

TRPT1 isoform 4 (UniProt Q86TN4)
inactive: erlotinib 0.021 | [1] 0.065 | [3] -0.08 | [4] 0.021 | [6] 0.043 | [7] -0.062

TRIQK (UniProt Q629K1)
Sequence of UniProt Q629K1 (Q629K1 whole entry, looked up): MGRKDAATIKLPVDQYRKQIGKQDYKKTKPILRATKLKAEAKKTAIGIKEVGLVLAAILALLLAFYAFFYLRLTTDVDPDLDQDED
inactive: [2] -0.023 | [5] 0.046 | [6] -0.077 | [8] -0.003 | [9] 0.097

TRIM5 (UniProt Q9C035)
inactive: erlotinib -0.061 | [1] 0.075 | [2] 0.111 | [3] 0.162 | [4] 0.012 | [6] -0.182 | [7] 0.019 | [8] -0.077 | [9] -0.01

UBXN10 (UniProt Q96LJ8)
Sequence of UniProt Q96LJ8 (Q96LJ8 whole entry, looked up): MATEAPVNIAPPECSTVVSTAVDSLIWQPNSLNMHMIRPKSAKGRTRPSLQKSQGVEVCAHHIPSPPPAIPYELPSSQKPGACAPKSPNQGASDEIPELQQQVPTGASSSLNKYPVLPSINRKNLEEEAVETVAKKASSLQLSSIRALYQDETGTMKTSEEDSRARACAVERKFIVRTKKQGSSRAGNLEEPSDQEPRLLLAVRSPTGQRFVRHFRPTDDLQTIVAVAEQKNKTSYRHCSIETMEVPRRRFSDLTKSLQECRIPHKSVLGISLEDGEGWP
inactive: erlotinib -0.036 | [2] 0.004 | [3] 0.048 | [5] -0.068 | [6] -0.077 | [8] -0.101 | [9] 0.128

TRIM44 (UniProt Q96DX7)
Sequence of UniProt Q96DX7 (Q96DX7 whole entry, looked up): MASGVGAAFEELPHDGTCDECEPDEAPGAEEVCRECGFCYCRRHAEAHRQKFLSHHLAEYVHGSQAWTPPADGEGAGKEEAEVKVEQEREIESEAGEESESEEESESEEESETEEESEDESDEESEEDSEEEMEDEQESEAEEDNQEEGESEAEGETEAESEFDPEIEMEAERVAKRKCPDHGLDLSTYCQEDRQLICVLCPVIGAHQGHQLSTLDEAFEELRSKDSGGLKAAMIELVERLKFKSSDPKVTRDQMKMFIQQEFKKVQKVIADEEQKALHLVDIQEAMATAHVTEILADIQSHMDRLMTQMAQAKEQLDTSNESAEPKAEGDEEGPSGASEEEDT
inactive: erlotinib 0.022 | [1] 0.1 | [3] 0.025 | [4] 0.028 | [5] 0.087 | [6] -0.061 | [7] -0.037 | [8] -0.023 | [9] -0.014

WARS1 (UniProt G3V3P2)
inactive: [5] 0.155

XAB2 (UniProt Q9HCS7)
inactive: [2] -0.223 | [6] 0.075

U2AF1L5 (UniProt P0DN76)
active: erlotinib 1.29
inactive: [1] 0.031 | [3] 0.022 | [4] -0.159 | [5] 0.096 | [7] -0.005 | [8] 0.153 | [9] -0.207

TVP23C (UniProt Q96ET8)
Sequence of UniProt Q96ET8 (Q96ET8 whole entry, looked up): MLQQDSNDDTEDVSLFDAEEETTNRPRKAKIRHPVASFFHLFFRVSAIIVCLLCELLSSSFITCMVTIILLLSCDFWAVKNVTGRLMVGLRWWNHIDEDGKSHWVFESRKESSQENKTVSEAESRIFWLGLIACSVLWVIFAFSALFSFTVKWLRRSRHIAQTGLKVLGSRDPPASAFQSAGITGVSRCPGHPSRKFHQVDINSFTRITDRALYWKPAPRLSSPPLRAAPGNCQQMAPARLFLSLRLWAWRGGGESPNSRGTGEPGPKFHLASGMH
inactive: erlotinib -0.025 | [1] 0.053 | [3] -0.021 | [4] 0.062 | [7] -0.098 | [8] 0.066 | [9] -0.031

WDR4 isoform 3 (UniProt P57081)
inactive: [2] -0.144 | [5] 0.045

WDR46, A0A0G2JJL1
inactive: erlotinib -0.273 | [2] -0.741 | [3] -0.011 | [5] 0.027 | [8] 0.279 | [9] 0.114

TUBA4A (UniProt C9JJQ8)
inactive: [5] 0.004 | [8] 0.142 | [9] -0.036

WARS1 (UniProt G3V277)
inactive: erlotinib 0.183 | [1] -0.032 | [3] -0.076 | [4] 0.25 | [5] 0.036 | [7] -0.014 | [8] 0.141 | [9] -0.008

WARS1 (UniProt G3V227)
inactive: [1] -0.08 | [2] 0.018 | [4] -0.159 | [5] 0.093 | [7] -0.178 | [8] 0.098 | [9] -0.089

ULBP1 (UniProt Q9BZM6)
Sequence of UniProt Q9BZM6 (Q9BZM6 whole entry, looked up): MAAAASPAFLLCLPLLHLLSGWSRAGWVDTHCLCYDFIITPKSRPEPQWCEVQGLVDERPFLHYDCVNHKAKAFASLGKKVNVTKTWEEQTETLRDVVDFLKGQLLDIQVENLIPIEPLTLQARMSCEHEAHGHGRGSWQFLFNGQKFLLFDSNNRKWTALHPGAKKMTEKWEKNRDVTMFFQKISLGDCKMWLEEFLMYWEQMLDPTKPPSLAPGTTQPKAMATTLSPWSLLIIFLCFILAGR
inactive: erlotinib -0.017 | [1] 0.011 | [2] 0.231 | [3] 0.044 | [4] 0.021 | [6] -0.083 | [7] 0.037 | [8] -0.073 | [9] 0.078

UBIAD1 (UniProt Q9Y5Z9)
active: [7] 0.297
inactive: erlotinib 0.101 | [1] -0.052 | [3] 0.04 | [4] 0.194 | [5] -0.036 | [6] 0.259 | [8] 0 | [9] 0.094

WDR75 (UniProt Q8IWA0)
Sequence of UniProt Q8IWA0 (Q8IWA0 whole entry, looked up): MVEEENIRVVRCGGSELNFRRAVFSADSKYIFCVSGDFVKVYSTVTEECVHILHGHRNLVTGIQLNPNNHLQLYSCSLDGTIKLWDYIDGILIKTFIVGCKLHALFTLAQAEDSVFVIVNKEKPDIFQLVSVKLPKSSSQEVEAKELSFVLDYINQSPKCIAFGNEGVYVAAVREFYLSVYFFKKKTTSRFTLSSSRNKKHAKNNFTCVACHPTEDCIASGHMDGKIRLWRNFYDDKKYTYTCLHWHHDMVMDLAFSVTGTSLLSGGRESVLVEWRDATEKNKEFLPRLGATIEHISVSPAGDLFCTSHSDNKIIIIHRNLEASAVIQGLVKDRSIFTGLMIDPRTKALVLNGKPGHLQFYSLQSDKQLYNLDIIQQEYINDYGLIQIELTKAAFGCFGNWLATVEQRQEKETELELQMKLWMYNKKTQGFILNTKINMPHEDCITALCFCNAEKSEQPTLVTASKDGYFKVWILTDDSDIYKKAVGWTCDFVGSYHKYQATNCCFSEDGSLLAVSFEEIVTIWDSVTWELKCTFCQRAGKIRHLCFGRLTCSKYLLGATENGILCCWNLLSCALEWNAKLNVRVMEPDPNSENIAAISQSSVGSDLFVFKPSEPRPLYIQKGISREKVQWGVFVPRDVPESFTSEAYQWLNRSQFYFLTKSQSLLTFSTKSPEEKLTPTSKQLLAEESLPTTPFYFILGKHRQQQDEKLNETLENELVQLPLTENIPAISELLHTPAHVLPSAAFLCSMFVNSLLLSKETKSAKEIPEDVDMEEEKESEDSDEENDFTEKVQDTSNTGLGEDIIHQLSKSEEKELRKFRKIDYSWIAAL
inactive: [1] -0.256 | [2] -0.592 | [4] 0.306 | [5] 0.091 | [6] -0.063 | [7] 0.042 | [8] -0.193 | [9] 0.021

TXNRD1 isoform 7 (UniProt Q16881)
inactive: erlotinib 0.107 | [2] 0.1 | [3] -0.193 | [5] 0.199

WARS1 (UniProt G3V5U1)
inactive: [2] -0.233 | [5] 0.187

UBAP2L (UniProt F8W726)
inactive: erlotinib 0.019 | [3] 0.004 | [5] -0.019 | [8] 0 | [9] 0.124

UBE2D1 (UniProt P51668)
inactive: erlotinib 0.098 | [1] 0.071 | [3] 0.068 | [4] 0.057 | [5] 0.023 | [6] 0.01 | [7] -0.096 | [8] 0.022 | [9] -0.162

VKORC1 (UniProt Q9BQB6)
inactive: erlotinib 0.048 | [1] -0.048 | [3] -0.019 | [4] 0.175 | [5] 0.113 | [6] 0.044 | [7] 0.151 | [8] -0.049 | [9] 0.005

TXNL4B (UniProt Q9NX01)
inactive: erlotinib 0.018 | [1] 0.007 | [3] -0.001 | [4] 0.088 | [5] 0.221 | [6] 0.008 | [7] 0.041 | [8] -0.005 | [9] -0.016

TMEM184C (UniProt Q9NVA4)
inactive: [1] 0.04 | [2] -0.055 | [4] -0.05 | [5] -0.027 | [6] -0.047 | [7] -0.009 | [8] -0.092 | [9] -0.059

WARS1 (UniProt G3V339)
inactive: [2] -0.023

TRIM23 (UniProt P36406)
inactive: erlotinib 0.006 | [3] 0.075 | [5] -0.096 | [6] 0.061 | [8] -0.202 | [9] 0.161

UTP20 (UniProt O75691)
inactive: erlotinib -0.082 | [2] 0.053 | [3] -0.321 | [8] 0.061 | [9] 0.04

USP48 (UniProt Q86UV5)
Sequence of UniProt Q86UV5 (Q86UV5 whole entry, looked up): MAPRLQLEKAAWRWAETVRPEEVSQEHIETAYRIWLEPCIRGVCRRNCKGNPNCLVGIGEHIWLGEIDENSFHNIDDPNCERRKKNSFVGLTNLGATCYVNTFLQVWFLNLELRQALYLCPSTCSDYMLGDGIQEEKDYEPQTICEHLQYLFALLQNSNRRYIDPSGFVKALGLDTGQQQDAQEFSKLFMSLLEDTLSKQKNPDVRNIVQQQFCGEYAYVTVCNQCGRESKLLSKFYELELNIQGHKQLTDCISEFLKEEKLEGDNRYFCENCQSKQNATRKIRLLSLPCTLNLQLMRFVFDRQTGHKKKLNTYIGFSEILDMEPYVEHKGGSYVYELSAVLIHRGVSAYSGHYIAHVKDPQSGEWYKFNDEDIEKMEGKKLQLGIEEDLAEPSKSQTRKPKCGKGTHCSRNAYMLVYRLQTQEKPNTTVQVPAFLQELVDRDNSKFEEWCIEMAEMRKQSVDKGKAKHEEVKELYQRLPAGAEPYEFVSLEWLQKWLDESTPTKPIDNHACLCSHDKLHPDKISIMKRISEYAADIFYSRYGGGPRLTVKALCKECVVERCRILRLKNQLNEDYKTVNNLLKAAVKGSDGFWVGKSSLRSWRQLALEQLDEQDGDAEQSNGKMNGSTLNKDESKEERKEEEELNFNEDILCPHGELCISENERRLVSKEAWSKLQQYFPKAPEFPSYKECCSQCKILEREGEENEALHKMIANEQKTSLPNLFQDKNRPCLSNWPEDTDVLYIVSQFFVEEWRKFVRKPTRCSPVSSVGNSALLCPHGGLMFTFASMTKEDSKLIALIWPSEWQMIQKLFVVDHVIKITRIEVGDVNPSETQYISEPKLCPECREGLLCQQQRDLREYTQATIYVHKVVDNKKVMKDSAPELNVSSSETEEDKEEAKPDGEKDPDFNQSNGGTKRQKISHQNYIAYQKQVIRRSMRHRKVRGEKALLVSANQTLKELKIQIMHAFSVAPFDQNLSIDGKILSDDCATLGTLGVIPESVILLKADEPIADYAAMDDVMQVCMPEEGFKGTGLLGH
inactive: erlotinib 0.228 | [3] -0.112 | [5] 0.007

UBE3B (UniProt Q7Z3V4)
inactive: [1] 0.018 | [2] 0.08 | [4] 0.121 | [5] 0.135 | [6] 0.064 | [7] -0.043 | [8] 0.395 | [9] 0.16

UNC119B (UniProt A6NIH7)
inactive: erlotinib 0 | [1] 0.124 | [3] 0.316 | [4] 0.031 | [5] 0.001 | [7] 0.005 | [8] -0.012
active: [6] 0.472 | [9] 0.454

TUT4 (UniProt Q5TAX3)
inactive: erlotinib 0.077 | [2] -0.231 | [3] 0.005 | [5] -0.011 | [6] 0.08 | [8] -0.015 | [9] -0.129

TOM1 (UniProt O60784)
inactive: erlotinib 0.082 | [2] 0.193 | [3] -0.037 | [5] 0.186 | [8] 0.022 | [9] -0.097

TMEM8A (UniProt Q9HCN3)
Sequence of UniProt Q9HCN3 (Q9HCN3 whole entry, looked up): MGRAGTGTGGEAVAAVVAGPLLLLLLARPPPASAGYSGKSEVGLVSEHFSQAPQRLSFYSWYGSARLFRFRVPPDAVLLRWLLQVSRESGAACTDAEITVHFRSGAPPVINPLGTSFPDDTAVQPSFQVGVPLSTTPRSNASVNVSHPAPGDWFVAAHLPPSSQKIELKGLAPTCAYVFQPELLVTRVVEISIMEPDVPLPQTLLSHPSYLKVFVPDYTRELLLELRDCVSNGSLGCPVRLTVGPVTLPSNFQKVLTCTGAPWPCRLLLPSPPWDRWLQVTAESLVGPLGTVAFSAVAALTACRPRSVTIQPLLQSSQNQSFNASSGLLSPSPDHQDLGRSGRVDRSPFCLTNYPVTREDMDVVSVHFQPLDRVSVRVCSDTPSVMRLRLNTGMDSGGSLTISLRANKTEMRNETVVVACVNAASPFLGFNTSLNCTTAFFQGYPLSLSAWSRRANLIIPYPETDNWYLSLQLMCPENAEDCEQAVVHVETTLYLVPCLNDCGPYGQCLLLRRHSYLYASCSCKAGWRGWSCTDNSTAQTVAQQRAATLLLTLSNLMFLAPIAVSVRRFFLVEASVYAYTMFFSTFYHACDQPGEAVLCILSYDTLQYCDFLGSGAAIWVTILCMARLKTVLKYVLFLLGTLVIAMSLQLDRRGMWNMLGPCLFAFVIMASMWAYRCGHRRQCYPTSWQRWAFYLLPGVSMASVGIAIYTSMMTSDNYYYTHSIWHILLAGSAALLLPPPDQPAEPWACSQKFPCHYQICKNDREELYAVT
inactive: erlotinib 0.046 | [3] -0.001 | [5] 0.02 | [6] 0.124 | [8] -0.014 | [9] 0.011

TOM1L2 (UniProt Q6ZVM7)
inactive: erlotinib -0.048 | [1] 0.06 | [2] 0.043 | [3] 0.013 | [4] 0.025 | [7] -0.026

UBXN8 (UniProt O00124)
Sequence of UniProt O00124 (O00124 whole entry, looked up): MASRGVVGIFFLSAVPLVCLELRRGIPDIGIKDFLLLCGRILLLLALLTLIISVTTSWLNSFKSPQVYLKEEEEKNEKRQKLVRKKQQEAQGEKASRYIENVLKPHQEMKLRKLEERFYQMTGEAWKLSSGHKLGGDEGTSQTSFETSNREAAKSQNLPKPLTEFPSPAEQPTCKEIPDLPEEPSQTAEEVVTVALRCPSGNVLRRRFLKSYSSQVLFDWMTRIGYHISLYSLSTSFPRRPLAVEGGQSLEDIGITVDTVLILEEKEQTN
inactive: [1] 0.056 | [2] 0.147 | [4] 0.141 | [5] -0.41 | [6] -0.149 | [7] -0.036 | [8] 0.167 | [9] -0.019
